Source: PubChem
HT1080NT lethal – kills 2HG-producing HT-1080-NT fibrosarcoma cells; HT-1080-NT fibrosarcoma viability, CellTiter-Glo ATP luminescence, 48 h; Potency, µM (series often up to 46.1 µM), without a hit: at the highest dose activity, negative = less viability, actives largely listed as cytotoxic; 360,000 tested, 1.6% active; AID 686970;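 further: NT is the 2HG producing partner of a matched IDH1 knockdown line; potency means the concentration at half of the fitted maximal effect; 0% = DMSO-treated cells and -100% = media-only wells without cells; nearly all actives have a fitted effect of over 55% in size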
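Toxicity toward the 2HG-producing NT line was scored as %Activity, normalised to DMSO and no-cell wells, from CellTiter-Glo luminescence after 48 hours' treatment.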
IL1B secr inh – inhibitors of inflammasome signaling (IL-1 beta secretion); activity change, % at 57.5 µM; 360,000 tested, 4.7% active; AID 743279; THP-1 LPS/ATP IL-1B secretion, AlphaLISA, 16 h; active compounds read low; in the data active means activity change below about -50%; inconclusive means mostly about -30% to -49%
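THP-1 cells pretreated 1 hr with compounds (up to 57.5 uM final), then stimulated with LPS (250 ng/mL final) plus ATP (1.25 mM final); secreted IL-1B measured by AlphaLISA after 16 hr, decreased signal indicating inhibition.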
HT1080 IDH1KD tx – kills HT-1080 cells with IDH1 knockdown. HT-1080 IDH1 knockdown viability, ATP luminescence, 48 h. AID 686971. 360,000 tested, 2% active. Potency, µM (titrated, usually from 46.1 µM), inactives show top-dose activity, negative = toxicity, actives largely listed as cytotoxic;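 further: potency means the concentration at half of the fitted maximal effect; 0% = DMSO wells and -100% = cell-free medium wells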
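Luminescent ATP read-out (CellTiter-Glo, 10 min at room temperature) after 48 h compound exposure at 37 °C gave viability of IDH1-knockdown HT-1080 cells. Activity was normalised to DMSO and cell-free wells, then fitted as concentration-response curves.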
TDP1 cell noCPT – qHTS for Inhibitors of human tyrosyl-DNA phosphodiesterase 1 (TDP1): qHTS in cells in absence of CPT; DT40 Tdp1-/- hTDP1 cells, no CPT, ATP luminescence, 48 h; Potency, µM (series often up to 46.2 µM), for the others: at the highest dose activity change, negative = growth inhibition, most hits filed as inhibitors; 420,000 tested, 15% active; further: potency means the concentration at half of the fitted maximal effect; nearly all actives have a fitted effect of over 55% in size
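Camptothecin absent (DMSO only). Human TDP1-complemented DT40 knockout cells, 400 cells/well, 37 °C for minimum 48 hr; ATP measured via CellTiter-Glo, 30 min dark incubation, luminescence.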
TDP1 cell CPT – growth inhibition of DT40 Tdp1-/-;hTDP1 cells with camptothecin (screen for TDP1 inhibitors) | chicken DT40 Tdp1-/-;hTDP1 cells + 20 nM CPT, ATP luminescence, 48 h | Potency, µM (highest dose often 46.2 µM), inactives show at the highest dose activity change, negative = growth inhibition, hits mostly inhibitors | 420,000 tested, 12% active; further: potency means the concentration at half of the fitted maximal effect; nearly all actives have a fitted effect of over 55% in size
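Chicken DT40 Tdp1-/- cells stably complemented with human TDP1 were seeded at 400 cells/well in medium containing 20 nM camptothecin, exposed to pin-transferred compounds, and grown at 37 °C for at least 48 hr. Viability was read as ATP luminescence.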
12-LOX inh – inhibitors of human 12S-lipoxygenase ALOX12. AID 1671190. Potency, µM (series often up to 108 µM), without a hit: top-dose activity change, negative = inhibition, hits mostly inhibitors. P18054. purified 12hLO, xylenol orange hydroperoxide absorbance. 580,000 tested, 1.1% active; further: potency means the concentration at half of the fitted maximal effect
Target sequence (P18054 whole entry, looked up): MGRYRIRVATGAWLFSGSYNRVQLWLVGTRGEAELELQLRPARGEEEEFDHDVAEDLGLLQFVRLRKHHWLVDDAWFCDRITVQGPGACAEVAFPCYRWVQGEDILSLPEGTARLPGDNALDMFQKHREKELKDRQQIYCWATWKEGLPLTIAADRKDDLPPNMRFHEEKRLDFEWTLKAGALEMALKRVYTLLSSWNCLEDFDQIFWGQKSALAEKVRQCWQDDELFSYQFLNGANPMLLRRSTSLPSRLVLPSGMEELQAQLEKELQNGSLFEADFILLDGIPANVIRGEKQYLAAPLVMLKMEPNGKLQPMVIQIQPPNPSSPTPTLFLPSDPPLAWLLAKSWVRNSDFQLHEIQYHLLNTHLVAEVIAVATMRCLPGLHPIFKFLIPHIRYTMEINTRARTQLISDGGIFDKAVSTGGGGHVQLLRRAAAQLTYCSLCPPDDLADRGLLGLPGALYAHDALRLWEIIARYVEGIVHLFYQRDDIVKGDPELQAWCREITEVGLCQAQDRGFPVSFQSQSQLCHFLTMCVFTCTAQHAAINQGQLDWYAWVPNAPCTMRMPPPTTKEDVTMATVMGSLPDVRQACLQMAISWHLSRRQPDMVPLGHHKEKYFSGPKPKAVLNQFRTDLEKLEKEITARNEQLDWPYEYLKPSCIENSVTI
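Purified human 12hLO at 150 nM in 25 mM Hepes, 0.01% Triton X-100, pH 7.0, preincubated 15 min at room temperature with compound. Reaction started with 40 uM arachidonic acid, 30 min at room temperature. Hydroperoxide measured by Fe-xylenol orange, 573/405 nm absorbance ratio.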
Starred values were filed as active, the others as inactive; [ ] = dose if it differs, or a comment. Shown is part of a subset that was picked to be rich in hits. Unless noted, the call rests on the fitted dose curve; in most records, active means well fitted curve in the direction sought with a large enough effect; inconclusive means small, poorly fitted or top-dose-only effect, or another doubt; inactive means no such curve, though single readings can be large; an effect the other way counts as inactive or inconclusive. Unless noted, on the % scale 0 is the no-effect control and ±100 the full control effect.

`CCCCOc1ccc(NC(=O)COc2ccccc2OC)c2cccnc12` gave 12-LOX inh 91.5%.
`COc1ccc(NC(=O)c2c(-c3cnn(C)c3NCc3ccc(C#N)cc3)noc2C)cc1` gave 12-LOX inh 14.2%.
For O=C([C@@H]1C[C@H](Oc2cccnc2)CN1S(=O)(=O)Cc1ccccc1F)N1CCCC1 the results were 12-LOX inh 13.9%.
Cc1ccc(NS(=O)(=O)c2ccc3c(c2)N(C)CCO3)cc1 was read as HT1080NT lethal 2.8%, IL1B secr inh 63.8, HT1080 IDH1KD tx -9.2%, TDP1 cell noCPT inconclusive, TDP1 cell CPT inconclusive and 12-LOX inh -22.2%.
Screening Cc1cc(-c2cc(NC=O)c3ncc(-c4cccc(C(=O)NCCN(C)C)c4)n3c2)cc(C)c1O returned HT1080NT lethal 25.9µM*, IL1B secr inh -3.0, HT1080 IDH1KD tx 25.9µM*, TDP1 cell noCPT inconclusive, TDP1 cell CPT inconclusive and 12-LOX inh -22.4%.
`COc1ccc(S(=O)(=O)Nc2ccc3c(c2)N(C(C)=O)CCC3)cc1` gave HT1080NT lethal -22.0%, IL1B secr inh 7.7, HT1080 IDH1KD tx -18.4%, TDP1 cell noCPT 16.4µM*, TDP1 cell CPT 18.4µM* and 12-LOX inh -2.7%.
Cc1ccc(Nc2c3c(nc4ccccc24)CCC3)cc1F was read as TDP1 cell noCPT 16.4µM*, TDP1 cell CPT 20.6µM* and 12-LOX inh inconclusive.
`COc1ccc(C23CC4CC(CC(C(=O)NCc5ccccc5CN(C)C)(C4)C2)C3)cc1` gave 12-LOX inh -27.9%.
For CCc1cc(-c2[nH]ncc2-c2ccc([N+](=O)[O-])cc2)c(O)cc1OC the results were HT1080NT lethal -5.3%, IL1B secr inh inconclusive, HT1080 IDH1KD tx -2.7%, TDP1 cell noCPT inconclusive and TDP1 cell CPT inconclusive.
For Cc1cc(NC(=O)C2CCN(S(=O)(=O)c3ccc(Br)s3)CC2)ccc1Br the results were TDP1 cell noCPT 16.4µM*, TDP1 cell CPT inconclusive and 12-LOX inh -27.3%.
COc1cc2c(cc1OC)C1C/C(=N\O)C(CC(C)C)CN1CC2 (stereo not given) was read as HT1080NT lethal 0.3%, IL1B secr inh 29.6, HT1080 IDH1KD tx -2.1%, TDP1 cell noCPT 20.6µM*, TDP1 cell CPT inconclusive and 12-LOX inh 2.8%.
Clc1ccc(/C=C/c2nc3ccccc3[nH]2)c(Cl)c1 was read as HT1080NT lethal 14.6µM*, IL1B secr inh inconclusive, HT1080 IDH1KD tx inconclusive, TDP1 cell noCPT 18.4µM*, TDP1 cell CPT 13µM* and 12-LOX inh -29.1%.
`OCC[C@@H]1C[C@H](O)[C@@H](O)[C@]2(OCc3ccc4ccccc4c32)O1` gave HT1080NT lethal 0.7%, IL1B secr inh 36.1, HT1080 IDH1KD tx 0.6%, TDP1 cell noCPT 4.9%, TDP1 cell CPT 5.4% and 12-LOX inh 3.6%.
For CC(C)COc1cccc(C(=O)N(C)CC(=O)Nc2cccc3ccccc23)c1 the results were HT1080NT lethal -4.9%, IL1B secr inh -18.9, HT1080 IDH1KD tx -5.2%, TDP1 cell noCPT 18.4µM*, TDP1 cell CPT 18.4µM* and 12-LOX inh inconclusive.
CCNc1ncc2nc(-c3ccc(Cl)cc3)c(=O)n(-c3ccc(OC)cc3)c2n1 was read as TDP1 cell noCPT 13µM*, TDP1 cell CPT inconclusive and 12-LOX inh 42.4%.
Screening Cc1ccc(-c2noc([C@@H]3C[C@@H](O)CN3Cc3cccnc3)n2)cc1F returned 12-LOX inh -0.6%[176 µM].
`COc1ccc(CCn2c(-c3cc([N+](=O)[O-])cc([N+](=O)[O-])c3)nc3nc4ccccc4nc32)cc1OC` gave HT1080NT lethal 2.7%, IL1B secr inh 10.4, HT1080 IDH1KD tx 11.2%, TDP1 cell noCPT 23.1µM*, TDP1 cell CPT inconclusive and 12-LOX inh 0.7%.
For Oc1ccccc1Oc1ncc(Br)c(Cl)n1 the results were HT1080NT lethal -2.8%, IL1B secr inh 1.8, HT1080 IDH1KD tx -5.8%, TDP1 cell noCPT 5.3%, TDP1 cell CPT -5.2% and 12-LOX inh 31.6µM*.
`Cc1ccc(Cl)cc1N1CCN(C(=O)CCC(=O)Nc2ccc3nc(N4CCC(C)CC4)cc(C)c3c2)CC1` gave TDP1 cell noCPT 13µM*, TDP1 cell CPT 23.1µM* and 12-LOX inh 0.1%.
`CSc1ccccc1NC(=O)Cc1coc2cc(C)c(C)cc12` gave 12-LOX inh 2.0%.
For O=C(NCC1Cc2cc(F)cc(-c3cnccn3)c2O1)c1cccc(-c2ccccc2F)c1 (stereo not given) the results were TDP1 cell noCPT 23.1µM*, TDP1 cell CPT 11.6µM* and 12-LOX inh 3.1%.
For C#CCOc1c(Br)cc(/C=C2/NC(=O)NC2=O)cc1OCC the results were 12-LOX inh -9.3%.
For COc1cc2c(cc1OC)C(C(=O)Nc1ccc3c(c1)OCCO3)C1c3ccccc3CCN1C2=O (stereo not given) the results were HT1080NT lethal -15.8%, IL1B secr inh -13.6, HT1080 IDH1KD tx -18.4%, TDP1 cell noCPT 23.1µM*, TDP1 cell CPT inconclusive and 12-LOX inh -23.1%.
For Cc1ccc(NC(=O)C(=O)NCCCN2CCCC2=O)cc1 the results were HT1080NT lethal -9.1%, IL1B secr inh -1.4, HT1080 IDH1KD tx -4.7%, TDP1 cell noCPT 1.7%, TDP1 cell CPT inconclusive and 12-LOX inh -8.8%.
CCC1c2nccn2CCCN1C(=O)Cn1cccn1 (stereo not given) was read as 12-LOX inh 3.8%.
